Screens: PubChem, National Center for Advancing Translational Sciences (NCATS)
Only some compounds are listed: those with a hit (about 3.4% of all), similar ones and a draw of the others.
p53ts 32C kill – kills p53ts cells at the permissive temperature | H1299-p53A138V at 32C, ATP luminescence viability, 24 h | Potency, µM (titrated, usually from 46.1 µM), hits mostly cytotoxic | hit rate 0.93% among 130,000 | AID 924; also: nearly all actives have a fitted effect of over 55% in size
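ATP-content luminescence (ATPlite) read-out after 24 h compound exposure at 32C in H1299-p53A138V cells (600/well). Tested up to 46 uM. Normalized to DMSO (0%) and 100 uM tamoxifen (100% killing); Hill-fit AC50.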
Tau fil binding – binds recombinant human tau filaments. recombinant tau filaments, thioflavin S fluorescence, 15 h; filaments grown with octadecylsulfate alongside compound. Potency, µM (series often up to 57.1 µM). hit rate 2% among 71,000. AID 596;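 also: actives lower thioflavin S fluorescence by blocking filaments or displacing dye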
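His-tagged recombinant human tau (exons 2, 3 and 10 included), 1 uM, was induced to fibrillize by 30 uM sodium octadecylsulfate with compound present. After 15 h at 37 C, thioflavine S fluorescence (ex 450, em 510 nm) was read.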
Imprint erasure – genomic imprint erasure induction; mouse ES Peg3-LacZ reporter, beta-gal luminescence, 40 h; Potency, µM (titrated, usually from 60.7 µM), usual class: activators; hit rate 0.02% among 110,000; AID 1948
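Imprint erasure is scored as LacZ activity from the silenced maternal Peg3 allele in feeder-free female ES cells cultured 40 h with LIF. Luminescence is normalized to in-plate negative controls and fitted to the Hill equation.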
p53ts 39C tox – cytotoxicity in p53ts cells at nonpermissive temperature. Potency, µM (highest dose often 46.1 µM), usual class: cytotoxic. hit rate 1.5% among 130,000. H1299-p53A138V viability at 39C, ATP luminescence, 24 h; also: nearly all actives have a fitted effect of over 55% in size
FLuc inh – inhibitors of firefly luciferase | P08659 | purified firefly luciferase, luminescence, 8 min | Potency, µM (doses to about 57.1 µM), actives largely listed as inhibitors | hit rate 2.2% among 72,000 | AID 411; also: nearly all actives have a fitted effect of over 40% in size
Target sequence (P08659 whole entry, looked up): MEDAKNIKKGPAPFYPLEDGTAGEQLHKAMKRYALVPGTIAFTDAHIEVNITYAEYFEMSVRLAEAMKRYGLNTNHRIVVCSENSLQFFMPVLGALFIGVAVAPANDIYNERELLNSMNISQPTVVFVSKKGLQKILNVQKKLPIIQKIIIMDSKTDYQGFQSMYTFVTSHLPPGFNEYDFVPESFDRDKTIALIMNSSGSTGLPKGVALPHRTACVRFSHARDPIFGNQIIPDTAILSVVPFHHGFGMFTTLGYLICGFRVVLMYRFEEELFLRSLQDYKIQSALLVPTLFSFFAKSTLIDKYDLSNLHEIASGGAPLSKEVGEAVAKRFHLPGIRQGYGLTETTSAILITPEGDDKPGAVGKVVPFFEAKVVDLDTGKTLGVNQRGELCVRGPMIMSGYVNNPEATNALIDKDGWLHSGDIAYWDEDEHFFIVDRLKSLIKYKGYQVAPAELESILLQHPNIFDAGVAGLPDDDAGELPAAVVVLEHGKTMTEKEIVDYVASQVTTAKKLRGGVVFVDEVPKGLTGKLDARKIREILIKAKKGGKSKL
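Luminescence read-out after 8 min at room temperature; enzyme reaction used luciferin plus 10 uM ATP (linear range) in imidazole buffer pH 7.2 with KCl, MgCl2, Tween 20 and BSA. Each sample was run as a titration.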
Numbers stand for hits; . = inactive; ? = inconclusive; / = no result shown; [ ] = remark or other dose. Calls follow the shape of the dose curve; as a rule, active = well fitted curve in the direction sought with a large enough effect; inconclusive = small, poorly fitted or top-dose-only effect, or another doubt; inactive = no such curve, though single readings can be large; an effect the other way counts as inactive or inconclusive.

SMILES | p53ts 32C kill | Tau fil binding | Imprint erasure | p53ts 39C tox | FLuc inh
Cc1oc(-c2ccc3c(c2)OCCO3)cc1C(=O)O | 20µM | . | . | ? | .
COc1ccc2[nH]cc(CCNc3ncncc3-c3ccc(N(C)C)cc3)c2c1 | . | 25µM | . | . | .[2.29 µM]
Cc1ccccc1Nc1c(-c2ccc(N3CCOCC3)cc2)nc2ccccn12 | 1µM | / | .[10.9 µM] | 1µM | /
COc1ccc(C(=O)N2CCC3(CCN(C)CC3)CC2)cc1 | . | 16µM | / | . | .[11.4 µM]
Cc1ccc(C(=O)Nc2ccc(C(=O)OCc3cc(=O)n4ccsc4n3)cc2)cc1 | . | / | .[10.9 µM] | . | /
CCCn1c(C)nc2c(NCCCCN3CCCC3)nc(C)nc21 | . | . | . | . | /
CCN1C(=O)[C@H]2[C@H]3[C@H](O)[C@H](O)C/C(=N/OC[C@@H]4O[C@H](c5ccccc5)C=C[C@@H]4Oc4ccc(OC)cc4)[C@@H]3CC[C@@H]2C1=O | .[9.22 µM] | / | / | .[9.22 µM] | .[11.4 µM]
Cc1nn(CC(=O)NC2CCC(C)CC2)c(=O)c2c1sc1ccccc12 (configuration not stated) | . | / | .[10.9 µM] | ? | /
CN1C(=O)C(C)(C)c2cc(S(=O)(=O)NCc3ccc(C(=O)Nc4ccc(Cl)cc4)cc3)ccc21 | . | / | .[10.9 µM] | . | /
Cn1nnc(NC(=O)c2cccc(F)c2)n1 | . | . | . | . | .
Cc1ccc(-c2cc3nc4c(c(=O)n3[nH]2)CCCC4)cc1 | ? | . | . | ? | 3.98µM
Cc1c(N=Cc2nc3ccccc3n2C)c(=O)n(-c2ccccc2)n1C | . | . | . | . | 3.98µM
CCN(c1cccc(C)c1)S(=O)(=O)c1ccc(N2CCCCS2(=O)=O)cc1 | . | / | .[10.9 µM] | . | /
COCCCNC(=O)c1ccc2c(c1)N(Cc1ccccc1)C(=O)c1ccccc1S2 | . | / | .[10.9 µM] | ? | /
Clc1ccc(-n2ncc3c(NC4CCCC4)ncnc32)cc1 | 13µM | / | .[10.9 µM] | 16µM | /
Nc1ccc(N=Nc2ccc(-c3ccc(O)cc3)cc2)c2ccc(S(=O)(=O)O)cc12 | .[9.22 µM] | 2.51µM | .[10.9 µM] | .[9.22 µM] | 3.16µM
Cc1cc(-c2ccc(S(=O)(=O)Nc3ccc(Cl)cc3C)cc2)on1 | . | / | .[10.9 µM] | ? | /
O=C(c1csnn1)N1CCC2(CCCN(c3ccccn3)C2)CC1 | . | . | / | . | .[11.4 µM]
COc1cc(CNc2nc3ccccc3[nH]2)cc(OC)c1OC | . | . | . | . | .
Cc1cn2c(=O)cc(COC(=O)c3cccc(NC(=O)c4ccc(C(C)(C)C)cc4)c3)nc2s1 | 2.51µM | / | .[10.9 µM] | 3.16µM | /
Cc1ccc(NC(=O)N2CCC(N3CCN(Cc4ccccc4)C(=O)C3=O)CC2)cc1Cl | . | / | ? | . | /
N=C1N=C(N)c2cc3ccccc3cc21 | .[1.84 µM] | 2.5µM | . | ? | /
Cc1cc(C)n(-c2ccc(C(=O)OCC(=O)c3ccc(Br)s3)cc2)n1 | . | 13µM | . | . | .
Cc1ccc(-n2c(SCn3nnc4ccccc4c3=O)nnc2-c2cccnc2)c(C)c1 | . | 15.8µM | . | . | .
CSc1nn(Cc2cccc(Cl)c2)c(N(C(C)=O)C(C)=O)c1S(=O)(=O)c1ccccc1 | . | / | .[10.9 µM] | 20µM | /
SMILES | p53ts 32C kill | Tau fil binding | Imprint erasure | p53ts 39C tox | FLuc inh
C=C1C(=O)C=C2CN(C(=O)c3ccccc3)[C@@](Cc3ccc(OC)cc3)(C(=O)OC)[C@@H]12 | 3.2µM | . | . | 20µM | /
O=C(c1ccco1)[C@@H]1[C@@H]2C(=O)N(c3ccc(F)cc3)C(=O)[C@@H]2C2c3ccccc3C=CN21 (some centres not stated) | . | . | . | . | .
COc1nc(C)ccc1-c1noc(-c2ccco2)n1 | 13µM | . | . | 13µM | 7.9µM
Fc1ccc(-c2nnc(-c3ccc(Cl)cc3Cl)o2)cc1 | 5µM | . | . | 13µM | 1.3µM
CC(=O)Nc1cc(-c2ccccc2)nn1Cc1cccc(Cl)c1 | . | / | .[10.9 µM] | . | /
O=C(NCCc1ccccc1Cl)c1sc2ncccc2c1-n1cccc1 | ? | / | .[10.9 µM] | . | /
N[C@@H](Cn1c2c(c(=O)[nH]c1=O)CCC2)C(=O)O | / | / | . | / | /
CCOC(=O)NC(=O)CSc1nc(C)cc(C)c1C#N | 5µM | . | / | 6.3µM | .
CN=c1scc(C)n1/N=C/c1ccc2c(c1)OCO2 | 5µM | ? | . | 5µM | 4µM
Cc1cc(C)c(C#N)c(SCC(=O)Nc2ccccc2C(N)=O)n1 | 13µM | . | . | 2µM | .
Cn1c(O)c(N=N/C(=N/c2ccccn2)c2ccccn2)c2cc(Br)ccc21 | . | / | / | . | /
Cc1nc2c(c(=O)n1Cc1ccccc1Cl)c1nc3ccccc3nc1n2Cc1ccco1 | . | 15.8µM | . | . | .
CCOC(=O)c1cnc(SCC(=O)c2ccccc2)nc1N | . | . | . | . | 4µM
CC(C)c1ccc(NC(=O)c2ccc3c(c2)CCCN3S(C)(=O)=O)cc1 | 13µM | / | .[10.9 µM] | . | /
CCN1C(=S)SC(=O)C1=C1C=C(C)OC(C)=C1 | . | 3.2µM | . | . | .
Oc1cccc2ccc(SSc3ccc4cccc(O)c4n3)nc12 | .[9.22 µM] | .[11.4 µM] | .[10.9 µM] | .[9.22 µM] | .[11.4 µM]
O=C(Nc1ccon1)c1cc2c(s1)CCCCCC2 | . | . | . | ? | 25µM
CCc1ccc(NC(=O)Nc2ccccc2OCc2cc(=O)n3ccccc3n2)cc1 | ? | / | .[10.9 µM] | 3.2µM | /
COc1ccc(-c2csc3nc(C)n(-n4cccc4)c(=O)c23)cc1OC | . | . | . | . | .
COc1ccc(C(=O)N2CCC[C@@]3(CCN(c4ccccn4)C3)C2)cc1 | . | . | / | . | .[11.4 µM]
CC1CCCc2sc3nc(SCC(=O)c4ccc(Br)cc4)nc(N)c3c21 (configuration not stated) | . | / | .[10.9 µM] | . | /
CCc1ccc(Oc2cc(C)nc(N)n2)cc1 | . | / | / | . | /
CC(C)=CCc1c(O)cc(O)c2c1O[C@H](c1ccccc1)CC2=O | . | 39.8µM | . | . | .[11.4 µM]
Cc1cccc(NC(=O)c2cc(-c3ccc4c(c3)OCCO4)on2)c1 | 1µM | / | .[10.9 µM] | 1µM | /
CCOc1ccc(CNC(=O)c2ccccc2NC(=O)c2nsc3ccccc23)cc1 | ? | / | ? | 10µM | /
SMILES | p53ts 32C kill | Tau fil binding | Imprint erasure | p53ts 39C tox | FLuc inh
Cc1ccc(-n2c(C)cc(C3N=C(N)Nc4nc5ccccc5n43)c2C)c(C)c1 (configuration not stated) | ? | . | . | 20µM | .
Clc1ccc2c(c1)N=C(N1CCNCC1)c1ccccc1N2 | . | 39.8µM | . | . | .
CCc1nc2sc3c(c2c(=O)n1N)CCC3 | . | . | . | . | .
Cc1cc(C)n2nc3nc(N4CCCCC4)nc(-c4ccco4)c3c2n1 | . | 20µM | . | . | .
OCCN1CCN(c2nc(N3CCCCC3)nc(N3CCCCC3)n2)CC1 | . | 4µM | . | . | .
CCCn1c(NCc2ccc3c(c2)OCO3)nc2ccccc21 | . | / | / | . | /
CC1(C)COCN1S(=O)(=O)c1ccc(C(=O)Nc2nnc(-c3ccc(Cl)s3)o2)cc1 | ? | . | . | 7.9µM | .
Cc1nc2sc(-c3ccccc3)cc2c(=O)n1-n1cccc1 | . | . | . | ? | 20µM
COc1ccc(-c2nc(-c3ccncc3)no2)cc1OC | . | . | . | . | ?
